# Results filed as inconclusive are left out. Where a call stands in place of a potency, no number is given. The source made the active and inactive calls. Calls come from the whole dose curve; as a rule, active = well fitted cell-killing curve with a large enough effect in the repeat runs; inconclusive = weak or mixed curves, or effect the other way; inactive = no such curve, though single readings can be large or run the other way.
# Experiment: qHTS assay to identify small molecule antagonists of the vitamin D receptor (VDR) signaling pathway - cell viability counter screen (AID 743225); note: nearly all actives have a fitted effect of over 50% in size
# Details: VDR-bla HEK293T viability, CellTiter-Glo luminescence, 16 h; series mostly up to 61 µM
# Source text: U.S. Tox21 Program National Center for Advancing Translational Sciences [NCATS] NIH Chemical Genomics Center [NCGC] U.S. Environmental Protection Agency [EPA] National Institutes of Environmental Health Sciences [NIEHS] National Toxicology Program [NTP] U.S. Food and Drug Administration [FDA] Tox21 Assay Overview: The vitamin D receptor (VDR), a member of nuclear hormone receptor superfamily, plays a critical role in calcium homeostasis and bone metabolism. It is also involved in cell differentiation and growth, and thrombogenicity. To identify the compounds that inhibit VDR signaling, the VDR-UAS-bla HEK 293T cell line (Invitrogen, Carlsbad, CA, USA) containing a beta-lactamase reporter gene under the control of an upstream activator sequence (UAS) was used to screen the Tox21 10K compound library. The cytotoxicity of the Tox21 compound library against the VDR-bla cell line was tested in parallel by measuring the cell viability using CellTiter-Glo assay (Promega, Madison, WI) in the same wells.
# Tox21 Assay Protocol Summary: VDR-bla cells were dispensed at 2,000 cells/5 uL of assay medium per well into black wall/clear-bottom 1536-well plates using a Multidrop Combi (Thermo Fisher Scientific, Waltham, MA) dispenser. After the assay plates were incubated at a 37C and 5% CO2 for 4 h, 23 nL of compounds dissolved in DMSO, positive controls or DMSO only was transferred to the assay plate by a Pintool station (Kalypsys, San Diego, CA), followed by addition of 1 uL of 1-alpha, 25-Dihydroxy Vitamin D3 (3 nM, final concentration in the wells) using a Bioraptr Flying Reagent Dispenser (FRD) workstation (Beckman Coulter, Indianapolis, IN). The plates were incubated at 37C and 5% CO2 for 16 h, and then 1 uL of LiveBLAzerTM B/G FRET substrate was added using a Bioraptr FRD. The plates were incubated at room temperature for 2 h and fluorescence intensity was measured by an Envision plate reader (PerkinElmer, Shelton, CT). For cell viability readout that measures cytotoxicity, 3 ul/well of CellTiter-Glo reagent was added into the assay plates using a Bioraptr FRD. After 30 min incubation at room temperature, the luminescence intensity in the plates was measured using a ViewLux plate reader (PerkinElmer).
# Potency is the fitted concentration of half-maximal effect.
row,SMILES,Potency
1,Cc1cccc(C(=O)O)c1,inactive
2,Nc1ccc(Nc2ccccc2)cc1,inactive
3,OCCO,inactive
4,Nc1ccccc1N,inactive
5,NNc1ccc(C(=O)O)cc1,inactive
6,COC(=O)c1ccccc1,inactive
7,CN(C)c1nc(N(C)C)nc(N(C)C)n1,inactive
8,Cc1cccc([N+](=O)[O-])c1C,inactive
9,COC(=O)CCC(=O)OC,inactive
10,O=C(c1ccccc1)c1ccc(O)cc1O,inactive
11,Nc1ccc(Cl)cc1Cl,inactive
12,c1ccncc1,inactive
13,Cc1ncc[nH]1,inactive
14,CC(C)Oc1ccc2c(=O)c(-c3ccccc3)coc2c1,inactive
15,CC(=O)C1(C)CC2=C(CCCC2(C)C)CC1C (stereo not given),inactive
16,Cc1c(OCC(F)(F)F)ccnc1CS(=O)c1nc2ccccc2[nH]1 (stereo not given),inactive
17,CN(C)CCN(Cc1cccs1)c1ccccn1,inactive
18,O=C(Nc1ccc(Cl)cc1)Nc1ccc(Cl)c(Cl)c1,inactive
19,C#C[C@]1(O)CC[C@H]2[C@@H]3CCc4cc(OC)ccc4[C@H]3CC[C@@]21C,inactive
20,O=Cc1ccccc1O,inactive

row,SMILES,Potency
1,c1ccc2c(c1)c1cccc3ccc4cccc2c4c31,inactive
2,CCCCC(CC)COC(=O)c1ccc(N(C)C)cc1 (stereo not given),inactive
3,CCCCNS(=O)(=O)c1ccccc1,inactive
4,C=C(C)C(=O)OCCOC(=O)C(=C)C,inactive
5,Cc1[nH]c(=O)c(C#N)cc1-c1ccncc1,inactive
6,Oc1ccc(O)cc1,inactive
7,OC1CCCCCCCCCCC1,inactive
8,CC(CCC(=O)O)(c1ccc(O)cc1)c1ccc(O)cc1,inactive
9,CC(C)CC(C)(O)C#CC(C)(O)CC(C)C (stereo not given),inactive
10,O=C(c1ccc(OCCN2CCCCC2)cc1)c1c(-c2ccc(O)cc2)sc2cc(O)ccc12,17.4 µM (active)
11,CCCCC(CC)COCC1CO1 (stereo not given),inactive
12,O=C(/C=C/C=C/c1ccc2c(c1)OCO2)N1CCCCC1,inactive
13,CCCCCCCCCC(=O)OC,inactive
14,CC(C)(C)NC(=O)[C@H]1CC[C@H]2[C@@H]3CC[C@H]4NC(=O)C=C[C@]4(C)[C@H]3CC[C@]12C,inactive
15,Clc1nc(Cl)c(Cl)c(Cl)c1Cl,inactive
16,C=CC(C)(CCC=C(C)C)OC(C)=O (stereo not given),inactive
17,O=C(O)c1ccccc1Nc1cccc(C(F)(F)F)c1,inactive
18,CCOCCOCCO,inactive
19,C#C[C@]1(O)CC[C@H]2[C@@H]3CCC4=Cc5oncc5C[C@]4(C)[C@H]3CC[C@@]21C,inactive
20,CCCCOCCOCCO,inactive

# Reference: PubChem BioAssay (Tox21)
